According to PubChem BioAssay (NCI):
The panel holds about 83,000 compounds, 20% with a hit somewhere; the sample as a whole holds those more often.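 Note: values are percent growth. 100 is the growth of untreated cells, values between 100 and 0 indicate rising inhibition; between -100 and 0 indicates cell death.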 Unmarked numbers belong to inactive results. The source made the active and inactive calls.

Each compound was assayed on CAKI-1 renal (assay: NCI-60 one-dose screen, 48 h (100 = growth as untreated, 0 = no growth, -100 = all killed)). Details: 10 µM unless noted.
Experimental: Growth inhibition of the CAKI-1 human tumor cell line is measured as a screen for anti-cancer activity. Cells are grown in 96 well plates and exposed to the test compound for 48 hours. Compounds are tested at a single concentration, which is 10^-5 M for most compounds. The reported endpoint is percent growth (GI% or GIPRCNT), where numbers from 0 - 100% represent growth inhibition, and numbers from -100% - 0 represent cell death. For example, a value of 40 represents 60% growth inhibition. A value of 0 means no net growth occurred over the course of the experiment. A value of -40 indicates 40% of cells at the beginning of the experiment died by the end of the experiment. A value of -100 means all cells are dead at the end of the experiment.
NCI-60 Human Tumor Cell Lines Screen was performed using the standard one-dose NCI protocol, which is described in more detail at https://dtp.cancer.gov/discovery_development/nci-60/default.htm.
Compounds with GIPRCNT values below 10 were considered active. Activity score was based on GIPRCNT using the following formula: […]
Score is 0 for GIPRCNT values of 100 or above, 50 for GIPRCNT values of 0, and 100 for GIPRCNT values of -100.

**Q.** Which growth does the source give for `CCN(CC)CC(C)(C)C(=O)/C=C/c1ccccc1` here?
**A.** The growth was 49.7%.

**Q.** Which growth does the source give for `Oc1c(Cl)cc(Cl)cc1CNc1nccnn1` here?
**A.** The growth was 89.6%.

**Q.** With `C[C@@H]1CC[C@@H]2[C@@H]1[C@H](OC(=O)/C=C/c1ccccc1)[C@]1(c3ccccc3)C[C@@H](OC(=O)CO)[C@@]2(C)O1` as the compound, how does the growth read?
**A.** The growth was 15.4%.

**Q.** With `CC[C@H](Nc1cc(C)nc(N)n1)c1nc2cccc(NCc3ccc(C(=O)NO)cc3)c2c(=O)n1-c1ccccc1` as the compound, how does the growth read?
**A.** The growth was 71.8%.

**Q.** For `COc1cccc(-c2cn3c(ccc4ccccc43)n2)c1`, which growth is on record?
**A.** Its growth is 32.4%.

**Q.** How did the growth turn out when `COCCOC(=O)C1=C(C)NC(=S)NC1c1ccc2c(c1)OCO2` (stereo not given) was run?
**A.** Its growth is 99.8%.

**Q.** For `COc1ccc(C/C(C)=C(\c2ccc(Cl)cc2)c2ccc(OCCN3CCCCCC3)cc2)cc1`, which growth is on record?
**A.** Its growth is 84.1%.

**Q.** `CC#Cc1nc2ccccc2c(=O)[nH]1` was tested. Which growth did it give?
**A.** The growth was 54.5%.

**Q.** For `CCOC(=O)c1ccc2c(c1)nc(/C=C/c1ccc(Cl)cc1)n2-c1cc(C(C)(C)C)[nH]n1`, which growth is on record?
**A.** Its growth is 92.3%.

**Q.** Which growth does the source give for `CN(C)c1ccc(C2Nc3ccccc3-n3cccc32)cc1` (stereo not given) here?
**A.** The growth was 83.3%.

**Q.** How did the growth turn out when `COC1=CC(=O)C(OC)=C(OC)C1=O` was run?
**A.** Its growth is 95.4%.

**Q.** Which growth does the source give for `CCCN(CCC)CN(CCC)CCC` here?
**A.** Its growth is 96.3%.

**Q.** Which growth does the source give for `C(=N\Nc1ccccn1)/c1ccccn1` here?
**A.** The growth was 10.5%.

**Q.** With `O=S(=O)(Nc1ccc(Cl)cc1Cl)c1ccc(-c2cnc(C3CC3)o2)cc1` as the compound, how does the growth read?
**A.** The growth was 38.8%.

**Q.** Which growth does the source give for `O=C(Cc1ccccc1)c1ccc(Cl)cc1` here?
**A.** Its growth is 75.2%.

**Q.** With `CC(=O)Nc1ccc2c(c1)c(NC(C)=O)nn2C(=O)Nc1ccc(Cc2ccccc2)cc1` as the compound, how does the growth read?
**A.** The growth was 49.2%.

**Q.** How did the growth turn out when `Cc1ccc(C2CC3c4ccccc4C2C2CCCCN32)cc1` (stereo not given) was run?
**A.** Its growth is 95%.

**Q.** With `Oc1ccc2c(=S)cc(-c3ccc(Br)cc3)oc2c1O` as the compound, how does the growth read?
**A.** The growth was 65.8%.

**Q.** How did the growth turn out when `Cc1ccc2c(c1)C(=O)/C(=C/c1ccc(OCC(=O)c3ccccc3)cc1)O2` was run?
**A.** The growth was 103%.

**Q.** `CC/C=C\C[C@H](O)C/C=C1/C(=O)C=C[C@@H]1C/C=C\CCCC(=O)NC` was tested. Which growth did it give?
**A.** The growth was 4.85% (active).

**Q.** Which growth does the source give for `CCCCCCCCCCCCCC1=NCCN1CCO` here?
**A.** The growth was 90.7%.

**Q.** `CCOC(=O)c1nc(Nc2cc(C)[nH]n2)c2ccccc2n1` was tested. Which growth did it give?
**A.** Its growth is 37.7%.

**Q.** `COc1ccc(S(=O)(=O)NCCCNc2nccc(-c3c(-c4cccc(N)c4)nc4sccn34)n2)cc1` was tested. Which growth did it give?
**A.** Its growth is 77.5%.

**Q.** How did the growth turn out when `CC(=O)C1=C(O)C=C2Oc3c(C(=O)/C=C/c4cc(Cl)cc(Cl)c4)c(O)c(C)c(O)c3[C@]2(C)C1=O` was run?
**A.** The growth was 2.74% (active).

**Q.** How did the growth turn out when `CN(C)c1ccc(/C=C(\C#N)c2nc3ccccc3s2)cc1` was run?
**A.** The growth was 89.2%.

**Q.** `CNC(=O)c1cc(Oc2ccc3nc(NC(=O)Nc4ccc(N5CCC(N(C)C)CC5)cc4)sc3c2)ccn1` was tested. Which growth did it give?
**A.** Its growth is 90.1%.

**Q.** `CC1=C(NCCN2CCCC2)C(=O)c2c(OCc3cccc(Cl)c3)cccc2C1=O` was tested. Which growth did it give?
**A.** The growth was 53.7%.

**Q.** Which growth does the source give for `NC1=CC(=O)C(=O)c2ccccc21` here?
**A.** Its growth is 91.3%.

**Q.** Which growth does the source give for `COc1ccc(C(=O)/C=C/c2c[n+](=O)c3ccc(F)cc3n2[O-])cc1` here?
**A.** The growth was 95.2%.

**Q.** `O=C(Nc1cccc2c1C(=O)c1cccc(Nc3cccc4c3C(=O)c3cccc(NC(=O)c5ccccc5)c3C4=O)c1C2=O)c1ccccc1` was tested. Which growth did it give?
**A.** The growth was 99.1%.

**Q.** `O=C([C@@H](COCc1ccccc1)N1C(=O)[C@@H](N2C(=O)OC[C@@H]2c2ccccc2)[C@H]1/C=C/c1ccccc1)N1CCC(CCN2CCCCC2)CC1` was tested. Which growth did it give?
**A.** Its growth is 99.9%.

**Q.** Which growth does the source give for `Nc1c(C(=O)Nc2cccc3c2OCCO3)sc2nc3c(cc12)C(=O)CCC3` here?
**A.** The growth was 47.6%.

**Q.** Which growth does the source give for `CCN(CC)CC(O)CNc1c2ccc([N+](=O)[O-])cc2nc2cc(OC)c(OC)cc12` (stereo not given) here?
**A.** The growth was 16.3%.

**Q.** How did the growth turn out when `CC1=C(C)C(=O)OC([C@](C)(O)[C@]2(O)CC[C@@]3(O)[C@@H]4C[C@H]5O[C@]56CC=CC(=O)[C@]6(C)[C@H]4CC[C@]23COC(=O)c2ccc(C)o2)C1` (stereo not given in full) was run?
**A.** The growth was -87.2% (active).

**Q.** How did the growth turn out when `c1ccc(Sc2ncnc3ccccc23)cc1` was run?
**A.** Its growth is 65.5%.

**Q.** For `CCN(C(=O)CN1CCN(c2cc3c(cc2F)c(=O)c(C(=O)O)cn3C2CC2)CC1)c1nc(-c2ccc(OC)cc2)cs1`, which growth is on record?
**A.** The growth was 75.7%.

**Q.** With `CCCCCCCCSC1=CC(=O)C(OC)=C(OC)C1=O` as the compound, how does the growth read?
**A.** Its growth is -45.6% (active).

**Q.** `Nc1ccc(Nc2nccc(-c3ccc4ccccc4c3)n2)cc1` was tested. Which growth did it give?
**A.** Its growth is 32%.

**Q.** For `CNC(=O)c1cc(Oc2ccc3nc(NC(=O)Nc4ccc(CN5CCOCC5)c(C(F)(F)F)c4)sc3c2)ccn1`, which growth is on record?
**A.** Its growth is 19.4%.

**Q.** For `COc1ccc(CNc2nccnn2)cc1`, which growth is on record?
**A.** The growth was 97.8%.
